In PubChem BioAssay (EPA / NIEHS):
Results filed as inconclusive are left out. Active and inactive are the calls of the source. How the source made its calls: active means hit-call score of the fitted dose curve at least 0.9, where 1 is the maximum; inconclusive means response in the unintended direction; inactive means score below 0.9.

Experiments:
[1] = biological target: rat Gamma-Aminobutyric Acid Type A Receptor BDZ, alpha 6 site (GABARa6), Gabra6 (gene 29708) (UniProt P30191); test: NVS_LGIC_rGABARa6: NovaScreen (NVS) Ligand-Gated Ion Channel Assay for rat Gamma-Aminobutyric Acid Type A Receptor BDZ, alpha 6 site (GABARa6) (AID 2283339)
rat Gamma-Aminobutyric Acid Type A Receptor BDZ, alpha 6 site (GABARa6), Gabra6 (gene 29708), sequence (P30191 whole entry, looked up): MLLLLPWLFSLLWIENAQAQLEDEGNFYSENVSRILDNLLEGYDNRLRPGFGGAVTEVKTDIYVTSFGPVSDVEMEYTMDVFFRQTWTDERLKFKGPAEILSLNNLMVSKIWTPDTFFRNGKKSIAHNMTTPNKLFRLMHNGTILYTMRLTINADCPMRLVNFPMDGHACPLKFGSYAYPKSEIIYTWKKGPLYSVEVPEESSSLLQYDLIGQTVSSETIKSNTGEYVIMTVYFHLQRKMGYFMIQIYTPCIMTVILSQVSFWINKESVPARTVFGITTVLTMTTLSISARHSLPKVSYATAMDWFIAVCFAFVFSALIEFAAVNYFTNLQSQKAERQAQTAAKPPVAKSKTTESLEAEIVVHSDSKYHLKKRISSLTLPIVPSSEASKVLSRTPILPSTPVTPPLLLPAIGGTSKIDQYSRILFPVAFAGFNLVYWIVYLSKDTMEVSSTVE
Outline: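 Rat cerebellar membranes; radioligand binding, filtration and scintillation counting, read 1 h after dosing. Single-concentration duplicate screen at 25 uM, then concentration-response up to 50 uM for actives; loss of signal fitted versus DMSO baseline.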

[2] = biological target: rat Glycine Receptor, Strychnine-sensitive (GlyRStrySens), Glra1 (gene 25674) (UniProt P07727); test: NVS_LGIC_rGlyRStrySens: NovaScreen (NVS) Ligand-Gated Ion Channel Assay for rat Glycine Receptor, Strychnine-sensitive (GlyRStrySens) (AID 2283341)
rat Glycine Receptor, Strychnine-sensitive (GlyRStrySens), Glra1 (gene 25674), sequence (P07727 whole entry, looked up): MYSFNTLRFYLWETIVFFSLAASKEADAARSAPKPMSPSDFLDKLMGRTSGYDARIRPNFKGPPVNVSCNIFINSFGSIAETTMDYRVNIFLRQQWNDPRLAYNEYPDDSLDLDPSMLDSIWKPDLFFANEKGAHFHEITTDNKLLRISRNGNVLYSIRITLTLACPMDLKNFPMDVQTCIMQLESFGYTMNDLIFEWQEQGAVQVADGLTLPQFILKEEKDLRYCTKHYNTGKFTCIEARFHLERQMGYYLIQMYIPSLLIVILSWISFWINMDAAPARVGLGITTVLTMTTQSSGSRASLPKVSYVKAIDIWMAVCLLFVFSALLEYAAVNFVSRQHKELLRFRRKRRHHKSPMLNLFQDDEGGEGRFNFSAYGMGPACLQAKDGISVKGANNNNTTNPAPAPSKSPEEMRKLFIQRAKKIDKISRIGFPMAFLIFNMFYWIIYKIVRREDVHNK
Outline: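 Radioligand displacement on rat spinal cord membranes, 1 hr, filter scintillation read-out. Single-concentration duplicate screen at 25 uM; chemicals meeting threshold (e.g., 30% inhibition) rerun in concentration-response up to 50 uM. Loss of binding fitted versus DMSO.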

[3] = biological target: Bile acid receptor (Homo sapiens) (UniProt Q96RI1); test: NVS_NR_hFXR_Antagonist: NovaScreen (NVS) Nuclear Receptor Binding Assay for human Farnesoid X Receptor Antagonism (FXR) (AID 2283350)
Bile acid receptor (Homo sapiens), sequence (Q96RI1 whole entry, looked up): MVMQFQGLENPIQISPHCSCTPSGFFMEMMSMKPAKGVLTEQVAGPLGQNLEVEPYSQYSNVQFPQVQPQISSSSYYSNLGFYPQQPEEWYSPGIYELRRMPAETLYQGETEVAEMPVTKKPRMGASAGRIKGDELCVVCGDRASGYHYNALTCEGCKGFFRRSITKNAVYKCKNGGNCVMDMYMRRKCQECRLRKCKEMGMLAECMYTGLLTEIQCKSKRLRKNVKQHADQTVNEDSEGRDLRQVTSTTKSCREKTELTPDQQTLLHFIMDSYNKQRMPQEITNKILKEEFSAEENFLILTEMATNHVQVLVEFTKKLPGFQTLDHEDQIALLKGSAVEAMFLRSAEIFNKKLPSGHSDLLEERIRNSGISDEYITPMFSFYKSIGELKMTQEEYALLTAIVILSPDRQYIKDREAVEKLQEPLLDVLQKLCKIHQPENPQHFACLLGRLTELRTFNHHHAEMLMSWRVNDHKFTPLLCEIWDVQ
Outline: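 Cell-free TR-FRET ligand-binding read-out on human FXR (NR1H4) in antagonist mode, measured 1 h after dosing. Primary screen in duplicate at 25 uM, actives retested in concentration series; signal loss scored versus DMSO.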

[4] = biological target: Estrogen receptor (Homo sapiens) (UniProt P03372); test: OT_ER_ERaERa_1440: Odyssey Thera (OT) 24-hour HEK293T Protein-Complementation Assay for Estrogen Receptor-alpha/-alpha Homodimer (AID 2283349);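 further: hits raise fluorescence above DMSO for agonists and antagonists alike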
Estrogen receptor (Homo sapiens), sequence (P03372 whole entry, looked up, the tested form may be a part): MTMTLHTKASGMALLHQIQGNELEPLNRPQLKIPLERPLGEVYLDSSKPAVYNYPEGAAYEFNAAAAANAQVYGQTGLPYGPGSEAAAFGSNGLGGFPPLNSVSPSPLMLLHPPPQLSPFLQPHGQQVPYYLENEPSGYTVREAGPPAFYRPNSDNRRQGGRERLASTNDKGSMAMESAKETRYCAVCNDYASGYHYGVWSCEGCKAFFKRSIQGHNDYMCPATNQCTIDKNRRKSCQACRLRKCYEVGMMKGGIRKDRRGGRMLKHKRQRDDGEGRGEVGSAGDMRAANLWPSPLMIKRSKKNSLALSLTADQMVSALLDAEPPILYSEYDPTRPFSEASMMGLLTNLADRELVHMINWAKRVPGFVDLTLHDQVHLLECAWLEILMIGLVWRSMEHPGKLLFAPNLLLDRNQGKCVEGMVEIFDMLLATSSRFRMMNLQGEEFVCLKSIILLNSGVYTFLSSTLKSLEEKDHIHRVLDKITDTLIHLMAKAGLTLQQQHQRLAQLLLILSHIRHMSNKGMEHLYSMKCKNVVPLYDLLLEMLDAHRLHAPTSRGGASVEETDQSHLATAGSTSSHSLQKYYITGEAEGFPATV
Outline: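 Protein-fragment complementation between two human ERα ligand-binding domains (aa 310-547) in stably transfected HEK293T cells was monitored after 24 h treatment, using fluorescence intensity relative to vehicle controls.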

[5] = biological target: Estrogen receptor (Homo sapiens) (UniProt P03372); test: OT_ER_ERaERa_0480: Odyssey Thera (OT) 8-hour HEK293T Protein-Complementation Assay for Estrogen Receptor-alpha/-alpha Homodimer (AID 2283351);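 further: rise in fluorescence from reassembled reporter fragments on ERα LBD homodimer in nucleus or whole cell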
Outline: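 HEK293T cells stably expressing the human ERα ligand-binding domain (aa 310-547) as a homodimer PCA were dosed with compound for 8 h. Gain of fluorescence intensity versus DMSO vehicle was read by laser scanning cytometry.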

[6] = biological target: T1, Estrogen receptor (Homo sapiens) + Estrogen receptor beta (Homo sapiens) (UniProt P03372+Q92731); test: OT_ER_ERaERb_0480: Odyssey Thera (OT) 8-hour HEK293T Protein-Complementation Assay for Estrogen Receptor-alpha/-beta Heterodimer (AID 2283352)
T1 sequence (P03372 whole entry, looked up, the tested form may be a part): as above
T1 sequence (Q92731 whole entry, looked up, the tested form may be a part): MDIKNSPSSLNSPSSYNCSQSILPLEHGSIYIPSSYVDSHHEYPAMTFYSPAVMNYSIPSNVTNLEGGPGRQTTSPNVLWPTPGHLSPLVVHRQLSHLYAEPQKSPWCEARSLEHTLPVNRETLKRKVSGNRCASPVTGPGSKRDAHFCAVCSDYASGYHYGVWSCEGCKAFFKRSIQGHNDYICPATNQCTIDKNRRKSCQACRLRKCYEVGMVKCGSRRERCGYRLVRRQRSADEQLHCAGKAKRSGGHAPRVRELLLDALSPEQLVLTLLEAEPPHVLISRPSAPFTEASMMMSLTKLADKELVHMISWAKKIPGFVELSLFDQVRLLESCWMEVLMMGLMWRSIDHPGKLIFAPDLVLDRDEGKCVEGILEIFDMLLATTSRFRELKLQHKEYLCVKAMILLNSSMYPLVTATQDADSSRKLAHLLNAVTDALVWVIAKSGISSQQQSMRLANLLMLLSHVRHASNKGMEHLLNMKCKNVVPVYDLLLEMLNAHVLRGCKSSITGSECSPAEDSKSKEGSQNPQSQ
Outline: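 Human HEK293T cells were treated for 8 hours and receptor heterodimerisation was detected through reconstitution of a fluorescent reporter split between ER-alpha and ER-beta ligand-binding domains. Activity was analysed as gain of signal against DMSO.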

[7] = biological target: Androgen Receptor/SRC-1 Co-activator, AR (gene 367) (UniProt P10275); test: OT_AR_ARSRC1_0960: Odyssey Thera (OT) 16-hour HEK293T Protein-Complementation Assay for Androgen Receptor/SRC-1 Co-activator (AID 2283353);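 further: actives raise the signal above DMSO so potency reflects increased AR and SRC-1 complex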
Androgen Receptor/SRC-1 Co-activator, AR (gene 367), sequence (P10275 whole entry, looked up, the tested form may be a part): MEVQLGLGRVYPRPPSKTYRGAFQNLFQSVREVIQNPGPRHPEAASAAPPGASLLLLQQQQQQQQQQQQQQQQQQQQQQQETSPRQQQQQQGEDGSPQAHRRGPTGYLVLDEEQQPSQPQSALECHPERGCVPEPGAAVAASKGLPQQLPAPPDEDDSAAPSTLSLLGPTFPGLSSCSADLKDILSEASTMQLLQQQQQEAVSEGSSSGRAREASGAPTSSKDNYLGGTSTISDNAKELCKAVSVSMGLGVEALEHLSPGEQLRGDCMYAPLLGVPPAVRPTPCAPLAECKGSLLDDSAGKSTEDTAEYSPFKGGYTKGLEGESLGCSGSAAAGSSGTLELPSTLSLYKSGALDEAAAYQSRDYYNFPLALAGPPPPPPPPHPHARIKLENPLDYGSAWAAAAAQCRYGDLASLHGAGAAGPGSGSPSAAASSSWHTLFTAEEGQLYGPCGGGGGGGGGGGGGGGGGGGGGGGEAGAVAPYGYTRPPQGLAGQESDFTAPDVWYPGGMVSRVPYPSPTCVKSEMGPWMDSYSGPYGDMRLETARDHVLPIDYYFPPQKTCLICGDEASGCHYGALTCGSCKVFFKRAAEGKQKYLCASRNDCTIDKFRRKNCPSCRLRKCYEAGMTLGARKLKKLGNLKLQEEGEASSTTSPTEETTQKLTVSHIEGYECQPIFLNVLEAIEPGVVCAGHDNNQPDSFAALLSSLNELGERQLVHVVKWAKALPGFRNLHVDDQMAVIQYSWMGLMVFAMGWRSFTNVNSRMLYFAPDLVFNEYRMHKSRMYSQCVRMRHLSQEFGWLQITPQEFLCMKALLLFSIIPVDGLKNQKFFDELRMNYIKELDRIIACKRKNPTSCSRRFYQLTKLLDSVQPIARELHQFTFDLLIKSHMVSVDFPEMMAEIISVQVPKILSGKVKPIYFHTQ
Outline: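 HEK293T cells stably expressing AR and SRC-1 fused to split Venus YFP fragments via (Gly4Ser)2 linkers were dosed for 16 h. Nuclear/cytoplasmic fluorescence ratio at 488 nm, ≥400 cells per image, fitted for gain of signal versus DMSO.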

[8] = biological target: Androgen Receptor/SRC-1 Co-activator, AR (gene 367) (UniProt P10275); test: OT_AR_ARSRC1_0480: Odyssey Thera (OT) 8-hour HEK293T Protein-Complementation Assay for Androgen Receptor/SRC-1 Co-activator (AID 2283354);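 further: hits raise the complementation signal above DMSO so AC50 marks enhancers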
Outline: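 Measures AR/SRC-1 binding by Venus YFP fragment complementation in HEK293T stable lines at 8 h post-dose. Imaging quantifies the 488nm nucleus/cytoplasm ratio in ≥400 cells; DMSO defines baseline.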

[9] = biological target: T1, Estrogen receptor (Homo sapiens) + Estrogen receptor beta (Homo sapiens); test: OT_ER_ERaERb_1440: Odyssey Thera (OT) 24-hour HEK293T Protein-Complementation Assay for Estrogen Receptor-alpha/-beta Homodimer (AID 2283356);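 further: heteromer of ER alpha and ER beta binding domains; hits raise reporter fluorescence and both agonists and antagonists give an increase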
Outline: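 24 h exposure; HEK293T PCA cells with ERα/ERβ LBD fragments; signal rise in nuclear or whole-cell fluorescence over vehicle.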

[10] = biological target: human Constitutive Androstane Receptor (CAR), NR1I3 (gene 9970) (UniProt Q14994); test: NVS_NR_hCAR_Antagonist: NovaScreen (NVS) Nuclear Receptor Binding Assay for human Constitutive Androstane Receptor Antagonism (CAR) (AID 2283344)
Outline: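 Cell-free TR-FRET binding read 1 h after dosing, antagonist mode; loss of signal versus DMSO baseline. Primary screen in duplicate at a single 25 uM; actives retested in concentration series.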

[11] = biological target: chimpanzee Androgen Receptor (AR), AR (gene 747460) (UniProt O97775); test: NVS_NR_cAR: NovaScreen (NVS) Nuclear Receptor Binding Assay for chimpanzee Androgen Receptor (AR) (AID 2283346);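 further: radioligand displacement from AR measured by scintillation counting in a cell-free assay; a loss of bound radioligand signal versus DMSO counts as binding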
chimpanzee Androgen Receptor (AR), AR (gene 747460), sequence (O97775 whole entry, looked up): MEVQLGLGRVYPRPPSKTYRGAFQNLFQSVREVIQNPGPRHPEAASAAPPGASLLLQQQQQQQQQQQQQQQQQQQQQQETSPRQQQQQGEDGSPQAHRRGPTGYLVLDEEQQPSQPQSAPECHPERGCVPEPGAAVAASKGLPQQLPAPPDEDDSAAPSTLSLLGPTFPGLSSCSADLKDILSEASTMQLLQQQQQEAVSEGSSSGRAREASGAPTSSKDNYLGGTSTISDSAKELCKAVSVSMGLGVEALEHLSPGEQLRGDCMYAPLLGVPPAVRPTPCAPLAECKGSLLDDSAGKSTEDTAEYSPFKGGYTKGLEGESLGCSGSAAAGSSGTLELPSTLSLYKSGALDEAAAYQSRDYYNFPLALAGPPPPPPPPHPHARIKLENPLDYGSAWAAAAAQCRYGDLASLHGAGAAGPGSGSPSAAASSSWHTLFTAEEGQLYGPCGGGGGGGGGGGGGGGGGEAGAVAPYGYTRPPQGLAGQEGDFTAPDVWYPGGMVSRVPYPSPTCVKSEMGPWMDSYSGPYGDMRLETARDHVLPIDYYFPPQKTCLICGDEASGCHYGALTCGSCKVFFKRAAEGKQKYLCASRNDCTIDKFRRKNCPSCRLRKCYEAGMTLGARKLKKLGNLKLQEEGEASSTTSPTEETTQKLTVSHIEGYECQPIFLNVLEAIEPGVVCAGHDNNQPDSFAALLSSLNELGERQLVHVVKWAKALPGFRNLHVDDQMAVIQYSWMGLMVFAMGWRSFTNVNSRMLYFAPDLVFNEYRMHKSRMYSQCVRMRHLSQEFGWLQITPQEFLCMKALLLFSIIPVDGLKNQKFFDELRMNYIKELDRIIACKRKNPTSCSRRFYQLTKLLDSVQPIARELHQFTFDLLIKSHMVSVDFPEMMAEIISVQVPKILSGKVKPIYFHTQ
Outline: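 Cell-free competition binding with insect-cell (Sf9/Sf21) extracted chimpanzee AR; scintillation signal from lysate at 72 h. Screened in duplicate at 25 uM, then concentration-response for actives; fitting relative to DMSO.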

[12] = biological target: rat Mineralocorticoid Receptor (MR), Nr3c2 (gene 25672) (UniProt P22199); test: NVS_NR_rMR: NovaScreen (NVS) Nuclear Receptor Binding Assay for rat Mineralocorticoid Receptor (MR) (AID 2283355)
Outline: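 Adrenalectomized rat brain supernatant was dosed with test chemical, then radioligand binding was measured by scintillation counting at 24 h. Initial testing ran in duplicate at 25 uM, followed by concentration series for actives.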

[13] = biological target: bovine Estrogen Receptor (ER), ESR1 (gene 407238) (UniProt P49884); test: NVS_NR_bER: NovaScreen (NVS) Nuclear Receptor Binding Assay for bovine Estrogen Receptor (ER) (AID 2283345);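 further: actives lower the bound radioligand count which means they displace the ER ligand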
bovine Estrogen Receptor (ER), ESR1 (gene 407238), sequence (P49884 whole entry, looked up): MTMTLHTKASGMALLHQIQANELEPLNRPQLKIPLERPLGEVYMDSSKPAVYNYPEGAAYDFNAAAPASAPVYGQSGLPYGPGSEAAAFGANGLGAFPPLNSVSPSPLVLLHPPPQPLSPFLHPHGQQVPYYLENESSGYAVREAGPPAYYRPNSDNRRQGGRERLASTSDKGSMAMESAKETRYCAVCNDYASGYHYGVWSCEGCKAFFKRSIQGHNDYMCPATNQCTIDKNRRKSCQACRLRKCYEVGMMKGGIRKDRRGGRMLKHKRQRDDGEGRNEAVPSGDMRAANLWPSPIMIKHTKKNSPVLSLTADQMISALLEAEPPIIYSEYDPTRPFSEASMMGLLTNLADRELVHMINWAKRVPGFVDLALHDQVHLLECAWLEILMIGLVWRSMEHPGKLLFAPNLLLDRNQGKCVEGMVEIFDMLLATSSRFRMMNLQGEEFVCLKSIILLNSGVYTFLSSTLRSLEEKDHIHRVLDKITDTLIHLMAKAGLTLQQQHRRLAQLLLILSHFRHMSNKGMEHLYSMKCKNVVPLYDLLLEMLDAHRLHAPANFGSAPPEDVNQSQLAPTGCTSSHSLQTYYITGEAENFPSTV
Outline: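 Bovine uterine membranes; tritiated or iodinated radioligand; competitive displacement; 18 h; scintillation read; DMSO negative control; 25 uM duplicates, then concentration series for actives.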

[14] = biological target: Estrogen receptor (Homo sapiens) (UniProt P03372); test: NVS_NR_hER: NovaScreen (NVS) Nuclear Receptor Binding Assay for human Estrogen Receptor (ER) (AID 2283348)
Outline: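 Scintillation signal from bound radioligand was measured 18 hours after chemical addition to cell-free MCF7 protein extracts, with DMSO as baseline. Activity was scored as signal loss; compounds ran first at 25 uM in duplicate.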

Cc1ccc(N)c(N)c1
outcome [1]: inactive

CC(C)(O)c1cnn2c(-c3ccc(F)c(-c4c(F)cccc4C#N)c3)cnc2n1
outcome [1]: inactive

CCOC(=O)[C@]1(c2ccccc2)Oc2ccccc2[C@@H]1N
AC50 [2]: 25 µM (active)

Nc1ccc(Cc2ccc(N)cc2)cc1
outcome [2]: inactive

[Cl-].[Cl-].[Hg+2]
outcome [3]: inactive

CCNS(=O)(=O)C(F)(F)C(F)(F)C(F)(F)C(F)(F)C(F)(F)C(F)(F)C(F)(F)C(F)(F)F
outcome [3]: inactive

CNC(=O)Oc1cccc2c1OC(C)(C)C2
outcome [4]: inactive | outcome [5]: inactive | outcome [6]: inactive | outcome [7]: inactive | outcome [8]: inactive | outcome [9]: inactive

CCCCC(CC)COC(=O)c1ccc(C(=O)OCC(CC)CCCC)c(C(=O)OCC(CC)CCCC)c1 (centres undefined)
AC50 [10]: 10.7 µM (active) | outcome [7]: inactive | outcome [8]: inactive

CC(C)(OOC(C)(C)c1ccccc1)c1ccccc1
AC50 [7]: 76.2 µM (active) | AC50 [8]: 71.1 µM (active)

ClC1=C(Cl)C2(Cl)C3C(Cl)C=CC3C1(Cl)C2(Cl)Cl (centres undefined)
outcome [4]: inactive | outcome [5]: inactive | outcome [6]: inactive | outcome [9]: inactive

CCOc1cccc(C2(N3CCN(c4ccccc4)CC3)CCC(C)CC2)c1 (centres undefined)
outcome [4]: inactive | outcome [5]: inactive

CCC(C)c1ccc(O)cc1 (centres undefined)
AC50 [11]: 23 µM (active)

CO[C@@H]1[C@H](OC(=O)NC(=O)CCl)CC[C@]2(CO2)[C@H]1[C@@]1(C)O[C@@H]1CC=C(C)C
outcome [4]: inactive | outcome [5]: inactive | AC50 [7]: 10.7 µM (active) | AC50 [8]: 20.1 µM (active) | outcome [9]: inactive

Cn1cc(-c2ccccc2)c(=O)c(-c2cccc(C(F)(F)F)c2)c1
outcome [4]: inactive | outcome [5]: inactive

c1ccc(C2CO2)cc1 (centres undefined)
outcome [12]: inactive

OCCCBr
outcome [4]: inactive | outcome [5]: inactive | outcome [6]: inactive | outcome [9]: inactive

Cc1ccc([N+](=O)[O-])cc1
outcome [13]: inactive | outcome [4]: inactive | outcome [5]: inactive | outcome [6]: inactive | outcome [9]: inactive

Nc1ccc(Cl)cc1N
AC50 [11]: 25 µM (active) | outcome [7]: inactive | outcome [8]: inactive

N#CC(Br)Br
outcome [13]: inactive | outcome [4]: inactive | outcome [5]: inactive | outcome [9]: inactive

OCCOCCO
outcome [4]: inactive | outcome [5]: inactive | outcome [6]: inactive | outcome [9]: inactive

Clc1ccc(C(c2ccc(Cl)cc2)C(Cl)Cl)cc1
outcome [14]: inactive | outcome [4]: inactive | outcome [5]: inactive

Nc1ccc([N+](=O)[O-])cc1
AC50 [11]: 25 µM (active) | outcome [7]: inactive | outcome [8]: inactive

O=C1CCCO1
outcome [7]: inactive | outcome [8]: inactive

COC(=O)Nc1nc2ccccc2[nH]1
AC50 [7]: 3.78 µM (active) | outcome [8]: inactive

O=[N+]([O-])C(Br)(CO)CO
outcome [4]: inactive | outcome [5]: inactive | AC50 [7]: 71 µM (active) | AC50 [8]: 72.1 µM (active) | outcome [9]: inactive

Oc1ccc2ccc3cccc4ccc1c2c34
AC50 [11]: 8.27 µM (active)

CCCCCOC(=O)c1ccccc1C(=O)OCCCCC
outcome [13]: inactive | AC50 [4]: 33.1 µM (active) | AC50 [5]: 56.2 µM (active) | AC50 [6]: 22.1 µM (active) | AC50 [9]: 42 µM (active)

Nc1ccc(Oc2ccc(N)cc2)cc1
outcome [11]: inactive

[O-][Cl+]O
outcome [14]: inactive | outcome [4]: inactive | outcome [5]: inactive | outcome [6]: inactive | outcome [9]: inactive

Brc1ccc(Oc2ccccc2)cc1
outcome [13]: inactive | outcome [4]: inactive | outcome [5]: inactive

CC(C)N(Cc1ccccc1)C(=O)C(C)(C)C
outcome [7]: inactive | outcome [8]: inactive

COc1cc(C=O)cc2c1[C@H](COC(N)=O)[C@]1(OC(C)=O)ON2C[C@H]2[C@@H]1N2C(C)=O
outcome [4]: inactive | outcome [5]: inactive

ClC1=C(Cl)[C@]2(Cl)[C@H]3[C@H]([C@@H]4C=C[C@H]3C4)[C@@]1(Cl)C2(Cl)Cl
outcome [14]: inactive | outcome [4]: inactive | outcome [5]: inactive
